Compound activity from PubChem BioAssay.
Hits are enriched below; roughly 6.5% of the tested compounds scored in any of these assays.
HT1080NT lethal – qHTS for induction of synthetic lethality in tumor cells producing 2HG: qHTS for the HT-1080-NT fibrosarcoma cell line. Potency, µM (doses to about 46.1 µM), actives largely listed as cytotoxic. HT-1080-NT fibrosarcoma viability, CellTiter-Glo ATP luminescence, 48 h. AID 686970, 2013. 1.6% of 360,000 active;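 also: NT is the 2HG producing partner of a matched IDH1 knockdown line; nearly all actives have a fitted effect of over 55% in size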
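Compounds were tested in concentration-response format on HT-1080-NT cells for 48 hours at 37 degrees C. Cell viability came from CellTiter-Glo luminescence; curves were classified by r2, response magnitude and activity.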
Giardia kill – Small Molecules that selectively kill Giardia lamblia: qHTS; 0.15% of 340,000 active; activity change, % at 7.66 µM, hits read low; Giardia lamblia trophozoite viability; in the data active = activity change below about -80%; inconclusive = between about -30% and that limit;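 also: parasites exposed to compound for two days anaerobically before the ATP read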
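ATP-content bioluminescence gauges trophozoite survival. Cells (100/well) receive compound and incubate anaerobically for 48 hrs at 37 deg C; detection reagent follows for 15-30 min at room temperature.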
HT1080 IDH1KD tx – qHTS for induction of synthetic lethality in tumor cells producing 2HG: qHTS for the HT-1080-IDH1KD cell line | HT-1080 IDH1 knockdown viability, ATP luminescence, 48 h | Potency, µM (highest dose often 46.1 µM), hits mostly cytotoxic | 2% of 360,000 active | AID 686971, 2013
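IDH1KD HT-1080 cells, 750/well, RPMI + 5% FBS; compound pinned after 2 h settling; 48 h, 37 °C; CellTiter-Glo luminescence; % activity normalised to DMSO and no-cell wells; curves fitted, classed by r2 and efficacy.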
IL-1B inflam inh – qHTS for Inhibitors of Inflammasome Signaling: IL-1-beta AlphaLISA Primary Screen | THP-1 LPS/ATP IL-1B secretion, AlphaLISA, 16 h; active compounds read low | activity change, % at 57.5 µM | 4.7% of 360,000 active; in the data active = activity change below about -50%; inconclusive = mostly about -30% to -49%
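THP-1 cells pretreated 1 hr with compounds (up to 57.5 uM final), then stimulated with LPS (250 ng/mL final) plus ATP (1.25 mM final); secreted IL-1B measured by AlphaLISA after 16 hr, decreased signal indicating inhibition.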
HepG2 tox-1 – qHTS for Inhibitors of TGF-b: Cytotox Counterscreen | 0.76% of 410,000 active | HepG2 CAGA-GFP viability, ATP luminescence, 18 h | AID 588856, 2011 | Potency, µM (doses to about 46.1 µM), usual class: cytotoxic
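CellTiter-Glo luminescence gave cytotoxicity after 18 hours at 37 degrees C. The cells were HepG2 CAGA-GFP in 1% FBS DMEM, stimulated with 500 pg/mL TGF-beta after compound addition. %Activity was normalised to no-cell wells (complete cell-killing) and DMSO (no toxicity), and curves were fitted and classified.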
TGFb inhibitor – qHTS for Inhibitors of TGF-b. HepG2 CAGA-GFP TGF-b/SMAD3 reporter, GFP fluorescence, 18 h; TGF-beta stimulated, 500 pg/mL final. AID 588855, 2011. 1.2% of 410,000 active. Potency, µM (series often up to 46.1 µM), most hits filed as inhibitors; also: nearly all actives have a fitted effect of over 65% in size
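HEPG2 CAGA-GFP, 1000 cells/well; 2 h settle, 37 C; cpd via pin tool; TGF-b 500 pg/mL final; 18 h, 37 C; GFP imaging ex488/em500-530; %Activity normalised to -TGF-b and +DMSO controls; CRC fit, curve class.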
TGFb confirm – qHTS for Inhibitors of TGF-b: Confirmation of Cherry Picks. AID 720534, 2013. Potency, µM (highest dose often 46.1 µM), usual class: inhibitors. 63% of 1,600 active. shares compounds with TGFb inhibitor. HepG2 CAGA-GFP TGF-b reporter, GFP fluorescence, 18 h; cells stimulated with TGF-beta, 500 pg/mL; also: nearly all actives have a fitted effect of over 65% in size
HepG2 tox-2 – qHTS for Inhibitors of TGF-b: Cytotox Counterscreen for Cherry Picks; shares compounds with TGFb inhibitor; HepG2 CAGA-GFP viability, ATP luminescence, 18 h; cells stimulated with TGF-beta, 500 pg/mL; Potency, µM (highest dose often 46.1 µM), hits mostly inhibitors; 27% of 1,600 active; also: nearly all actives have a fitted effect of over 70% in size
CCL64 TGFb inh – qHTS for Inhibitors of TGF-b: CCL64 Cells Orthogonal Assay for Cherry Picks; CCL64 CAGA-GFP reporter, TGF-b stimulated, GFP fluorescence, 18 h; 41% of 1,600 active; Potency, µM (series often up to 46.1 µM), usual class: inhibitors; shares compounds with TGFb inhibitor; also: nearly all actives have a fitted effect of over 65% in size
COP TGFb inh – qHTS for Inhibitors of TGF-b: Hit Validation in HepG2 Cells using COP promoter | Potency, µM (top dose mostly 46.1 µM), hits mostly inhibitors | 3% of 1,600 active | HepG2 COP-GFP TGF-b reporter, GFP fluorescence, 18 h; cells stimulated by added recombinant TGF-beta | shares compounds with TGFb inhibitor; also: nearly all actives have a fitted effect of over 70% in size
Numbers stand for hits; . = inactive; ? = inconclusive; / = no result shown. Unless noted, calls follow the shape of the dose curve; as a rule, active = well fitted curve in the direction sought with a large enough effect; inconclusive = small, poorly fitted or top-dose-only effect, or another doubt; inactive = no such curve, though single readings can be large; an effect the other way counts as inactive or inconclusive.

SMILES	HT1080NT lethal	Giardia kill	HT1080 IDH1KD tx	IL-1B inflam inh	HepG2 tox-1	TGFb inhibitor	TGFb confirm	HepG2 tox-2	CCL64 TGFb inh	COP TGFb inh
CC(C)c1ccc(Nc2nc(Nc3ccc(Cl)cc3)nc(N3CCOCC3)n2)cc1	/	.	/	/	.	.	/	/	/	/
Cc1ccc(Nc2nc(NCc3cccs3)nc3ccsc23)c(C)c1	?	/	?	-51.0	.	12.6µM	6.51µM	?	?	.
NC(=O)c1cccc(-c2cnc(N)c(C(=O)c3cccnc3)n2)c1	.	.	.	-95	.	10µM	4.6µM	16µM	.	.
CCOc1cc2c(cc1O)C(=NOC)CC1C2CCC2(C)C(O)CCC12 (stereo unspecified)	1.6µM	.	1.5µM	.	.	18µM	7.3µM	.	7.3µM	.
Cc1cccc(NC(=S)NNC(=S)NCc2ccccc2)c1	.	.	?	.	.	.	/	/	/	/
COc1ccc(S(=O)(=O)N2CCCOC2CNC(=O)C(=O)NCc2ccco2)cc1C (stereo unspecified)	.	.	.	.	.	.	/	/	/	/
COc1ccc(CN2C(=O)c3ccccc3C2=O)cc1C(=O)N(C)CC(=O)Nc1ccc(C)cc1	.	/	.	.	.	.	/	/	/	/
Cc1cc(OCCCC(=O)Nc2cccc(-n3cnnn3)c2)ccc1Cl	.	?	.	.	.	13µM	?	?	.	.
CCOc1ccc(CCN2C(=S)N([C@@H](Cc3ccc(O)cc3)CN3CCC[C@@H]3CN3C(=S)NC[C@@H]3CC(C)C)C[C@@H]2Cc2ccc(O)cc2)cc1	16.4µM	/	20.6µM	.	.	4.47µM	8.2µM	11.6µM	5.17µM	.
O=S1(=O)[C@H]2CC3O[C@]2(C[C@@H]3c2ccc(F)cc2)CN1Cc1ccc(Cl)cc1	.	.	.	.	.	7.1µM	?	.	.	.
COCCCNc1ccn2nc(-c3ccc(OCc4ccccc4)cc3)cc2n1	.	/	?	.	.	.	/	/	/	/
COc1cc(C2C3=C(COC3=O)Oc3cc4c(cc32)OCO4)ccc1O (stereo unspecified)	?	.	?	.	.	13µM	.	.	?	.
O=C(COC(=O)c1ccccc1Nc1ccc(SC(F)F)cc1)NC1CC1	.	.	.	.	.	.	/	/	/	/
C=CCc1cccc(/C=N/NC(=O)CCCNc2ccc(C)cc2)c1O	?	.	?	.	.	?	/	/	/	/
OCCCn1c(C(CO)Nc2nc(-c3ccc(Cl)cc3)cs2)nc2ccccc21 (stereo unspecified)	.	.	.	?	.	18µM	15µM	.	?	.
CCc1ccc(NC(=O)CSc2nc(=O)n(CCCN3CCOCC3)c3c2CCC3)cc1	.	.	.	.	.	.	/	/	/	/
